Laboratory results: PubChem BioAssay
Inconclusive results are not listed. The source made the active and inactive calls.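 How the source made its calls, unless noted: active means growth inhibition above 25% in both replicates, a cutoff set 3 SD above the mean; inconclusive means above 25% in only one replicate; inactive means the rest.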

How the values were obtained:
[1] = reducers of endogenous Her2 protein level, primary screen, SKBR3 breast tumor cells, AlphaScreen, ATP viability (AID 461;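 active means Her2 level under about 52% in both replicate screens, with viability over 70% of control, limit read from the data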;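 on Her2 level: lower value means less Her2 protein in the cells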;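 on viability: percent of carrier control wells set as 100% viability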); conditions: 18-24 h, measured here: SKBR3 viability, ATP luminescence, at 10 µM
[2] = target: Receptor tyrosine-protein kinase erbB-2 (Homo sapiens) (UniProt P04626); test: as above; conditions: 18-24 h, at 10 µM, stronger effect = lower value
Sequence of Receptor tyrosine-protein kinase erbB-2 (Homo sapiens) (P04626 whole entry, looked up): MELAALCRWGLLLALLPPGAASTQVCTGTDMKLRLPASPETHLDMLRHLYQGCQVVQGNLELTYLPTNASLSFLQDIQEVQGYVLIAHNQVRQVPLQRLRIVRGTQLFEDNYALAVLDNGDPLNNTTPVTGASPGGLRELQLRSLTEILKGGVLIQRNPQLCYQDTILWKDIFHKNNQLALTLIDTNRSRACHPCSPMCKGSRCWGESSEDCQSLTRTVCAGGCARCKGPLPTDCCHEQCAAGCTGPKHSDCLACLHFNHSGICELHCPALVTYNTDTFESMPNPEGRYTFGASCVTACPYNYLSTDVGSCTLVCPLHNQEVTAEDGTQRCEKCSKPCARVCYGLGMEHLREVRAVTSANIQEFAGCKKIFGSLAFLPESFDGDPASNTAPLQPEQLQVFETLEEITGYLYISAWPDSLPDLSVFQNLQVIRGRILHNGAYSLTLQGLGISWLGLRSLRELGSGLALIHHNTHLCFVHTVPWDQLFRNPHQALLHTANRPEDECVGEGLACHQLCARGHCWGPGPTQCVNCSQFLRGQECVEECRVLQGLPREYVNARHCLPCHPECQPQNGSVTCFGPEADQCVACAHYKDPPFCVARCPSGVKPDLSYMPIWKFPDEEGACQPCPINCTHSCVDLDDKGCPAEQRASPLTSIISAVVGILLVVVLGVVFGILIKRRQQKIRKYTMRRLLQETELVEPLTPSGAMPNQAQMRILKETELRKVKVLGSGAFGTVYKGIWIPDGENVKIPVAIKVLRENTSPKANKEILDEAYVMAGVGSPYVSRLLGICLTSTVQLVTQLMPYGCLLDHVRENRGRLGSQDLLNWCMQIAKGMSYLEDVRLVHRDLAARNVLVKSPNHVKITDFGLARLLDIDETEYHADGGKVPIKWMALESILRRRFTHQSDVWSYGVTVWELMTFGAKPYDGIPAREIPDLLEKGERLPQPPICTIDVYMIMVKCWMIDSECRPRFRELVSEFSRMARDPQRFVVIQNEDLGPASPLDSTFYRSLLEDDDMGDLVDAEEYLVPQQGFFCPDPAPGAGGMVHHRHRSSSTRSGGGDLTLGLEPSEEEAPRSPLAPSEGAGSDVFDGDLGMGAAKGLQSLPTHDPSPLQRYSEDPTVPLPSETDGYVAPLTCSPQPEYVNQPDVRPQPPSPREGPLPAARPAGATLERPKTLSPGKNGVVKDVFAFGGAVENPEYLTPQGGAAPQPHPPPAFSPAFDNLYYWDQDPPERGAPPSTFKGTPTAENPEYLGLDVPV

[3] = SK-BR-3 cell growth inhibitors, pilot screen, 24 h, human (AID 572;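 active means viability at or below 10% of carrier control in both of two separate runs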;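 further: compound exposure lasted between 18 and 24 h rather than exactly 24 h; 100% = carrier-treated control wells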); conditions: SK-BR-3 viability, CellTiter-Glo luminescence, at 10 µM, stronger effect = lower value
[4] = HUVEC growth inhibition – cell-based, human, primary screen (AID 575;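 active means viability at or below 30% in both replicate assays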;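 further: 100% = median of untreated cell wells with 0.1% DMSO on each plate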); conditions: HUVEC proliferation, CellTiter-Glo luminescence, 72 h; at 10 µM; stronger effect = lower value
[5] = growth inhibitors of H69AR lung tumor, primary screen, human, duplicate replicates (AID 580;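 active means viability at or under a set limit in both replicates, limit being median viability minus 3 SD, cut at about 48% in these data, passing the limit was not always enough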;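 further: 100% = mean luminescence of untreated wells and 0% = no signal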); conditions: H69AR lung tumor cells viability, ATP luminescence, 72 h; at 10 µM; stronger effect = lower value
[6] = reversal of MRP1-mediated doxorubicin resistance, pilot screen, H69AR cells, doxorubicin co-treatment (AID 601;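 active means viability loss from added drug above about 55%, and viability with drug at most 40%, in both replicates, limit read from the data, passing the limit was not always enough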); conditions: CellTiter-Glo, 72 h, at 10 µM; for differential viability (reversal): stronger effect = higher value
[7] = 384-well plate pilot, post-Golgi transport modulator project, inhibition of yeast transport mutant growth (AID 636; in the data active means inhibition above about 31%); conditions: absorbance 615 nm, about 18 h, stronger effect = higher value
[8] = growth suppression of yeast trafficking mutant, preliminary HTS, modulators of trafficking downstream of Golgi apparatus project, 1536-format plate, OD 615 nm (AID 637; in the data active means inhibition above about 30%); conditions: yeast transport mutant growth, absorbance 615 nm, 18 h; stronger effect = higher value
[9] = OD615 S. cerevisiae growth inhibition, permissive medium, pilot counter-assay, permissive growth control for S. cerevisiae lifespan shortening project (AID 705); conditions: OD615, 24 h, at 10 µM, stronger effect = higher value
[10] = Restrictive medium S. cerevisiae growth inhibition, OD615, pilot screen of yeast lifespan reduction project, restrictive growth control (AID 706;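 active means growth inhibition above a set limit, 3 SD over mean compound inhibition, in both replicates, cut at about 43% in these data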;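 further: modified DeaD lifespan yeast strain shifted to restrictive glucose medium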); conditions: OD615, 48 h, at 10 µM, stronger effect = higher value
[11] = viability gain of MRP-1-high H69AR cells under doxorubicin, pilot screen, MRP-1 activator project, CellTiter-Glo, duplicate (AID 807;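 active means viability increase at or above a cutoff of the median across tested compounds plus 3 SD, cut at about 8.5% in these data, passing the limit was not always enough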;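 further: compound pretreatment 18-22 h then 72 h combined with doxorubicin; 0% = doxorubicin alone and 100% = vehicle without doxorubicin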); conditions: H69AR viability with doxorubicin, CellTiter-Glo luminescence; at 10 µM; stronger effect = higher value
[12] = growth suppression of beta-catenin knockout HCT116, pilot screen, human colon tumor cells (AID 823;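 active means cell viability at or below a set limit in both duplicate runs, the limit being the all-compound median minus 4 SD, cut at about 23% in these data, passing the limit was not always enough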;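 further: 0% = wells killed by 20 µM Hyamine and 100% = untreated DMSO cell wells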); conditions: CellTiter-Glo, 60 h, at 10 µM, stronger effect = lower value
[13] = growth suppression of PTEN-deleted HCT116, pilot screen, cell-based, HCT116 clonal line, CellTiter-Glo (AID 824;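 active means viability at or below 27.92% in each of two runs, the all-compound median minus 4 SD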;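 further: 0% = 20 µM Hyamine control and 100% = vehicle cell control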); conditions: 60 h, at 10 µM, stronger effect = lower value
[14] = inhibitors of the yeast RAM network, pilot screen, dse1pr::URA3 reporter, 5-FOA selection (AID 869;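 active means inhibition over a set limit, the all-compound mean plus 3 SD, in both replicate runs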;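 further: 0% = DMSO wells with no growth and 100% = 10 µM 1-NA-PP1 with full growth; RAM network block rescues cells from 5-FOA so hits raise OD615 growth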); conditions: S. cerevisiae dse1pr::URA3 5-FOA growth, OD615, 2 d; at 10 µM; stronger effect = higher value; strain carries analog-sensitive mutant Cbk1 kinase
[15] = RAM signaling pathway blockade in yeast – S. cerevisiae, Pdr1DBD-CYC8 efflux-inhibited sensitized strain, primary screen (AID 1298;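 active means RAM network inhibition above 8.4% in each of two replicates, 3 SD over the compound average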;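 further: 0% = DMSO untreated cells without growth and 100% = 10 µM 1-NA-PP1 full growth; higher means more yeast growth rescued from 5-FOA killing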); conditions: S. cerevisiae cbk1-as DSE1-URA3 strain, 5-FOA growth OD615, 2 d; at 50 µM; stronger effect = higher value
[16] = H69AR cells + 2 uM doxorubicin, measured here: viability with 2 uM doxorubicin, stronger effect = lower value
[17] = H69AR cells, compound alone cytotoxicity

SMILES	viability [1] [%]	Her2 level [2]	viability [3]	viability [4]	viability [5]	differential viability (reversal) ([6]; H69AR cells + 2 uM doxorubicin)	viability [6, 16] [%]	viability [6, 17] [%]	inhibition [7]	inhibition [8]	growth inhibition [9]	growth inhibition [10]	viability increase [11]	viability [12]	viability [13]	inhibition [14]	RAM network inhibition [15]
CCN(CC)C(=O)c1ccc(CS(=O)(=O)c2ccc(OC)cc2)o1	84.5	116% (inactive)	84.5% (inactive)	99.2% (inactive)	87.8% (inactive)	-0.895% (inactive)	88.7	87.8	1.54% (inactive)	-6% (inactive)	-6.54% (inactive)	-7.93% (inactive)	-1.02% (inactive)	97.4% (inactive)	95.3% (inactive)	1.96% (inactive)	3.14% (inactive)
COc1ccc(-n2nnnc2SCC(=O)N2CCOCC2)cc1	93	92% (inactive)	93% (inactive)	83.8% (inactive)	89.2% (inactive)	0.58% (inactive)	88.6	89.2	-4.67% (inactive)	-0.5% (inactive)	-2.94% (inactive)	-5.96% (inactive)	-1.07% (inactive)	96.2% (inactive)	98.8% (inactive)	0.85% (inactive)	3.08% (inactive)
CCOC(=O)C1CCCN(C(=O)c2ccc(CS(=O)(=O)c3ccc(Br)cc3)o2)C1 (stereo not given)	85.5	102% (inactive)	85.5% (inactive)	79.5% (inactive)	95.6% (inactive)	-1.7% (inactive)	97.3	95.6	-2.93% (inactive)	-3.83% (inactive)	-9.14% (inactive)	-18.5% (inactive)	-1.86% (inactive)	100% (inactive)	98.6% (inactive)	1.39% (inactive)	3.92% (inactive)
Cc1nnc(NC(=O)CSc2cn(CCNC(=O)c3ccccc3)c3ccccc23)s1	83.5	106% (inactive)	83.5% (inactive)	75.5% (inactive)	80.4% (inactive)	13.6% (inactive)	66.8	80.4	-3.2% (inactive)	-4.17% (inactive)	3.24% (inactive)	17% (inactive)	-0.89% (inactive)	93.5% (inactive)	88% (inactive)	-0.12% (inactive)	1.15% (inactive)
Cc1ccc(NC(=O)c2cc(-c3ccc(C)o3)nc3ccccc23)nc1	80	74% (inactive)	80% (inactive)	73% (inactive)	4.86% (active)	-0.595% (inactive)	5.45	4.86	-7.43% (inactive)	-0.82% (inactive)	3.23% (inactive)	-2.09% (inactive)	-4.08% (inactive)	78.6% (inactive)	84.2% (inactive)	1.21% (inactive)	0.74% (inactive)
COC(=O)Cn1c(CN2CCN(c3ccccc3F)CC2)nc2c1c(=O)n(C)c(=O)n2C	104	95% (inactive)	104% (inactive)	95.3% (inactive)	93.8% (inactive)	6.45% (inactive)	87.3	93.8	-3.73% (inactive)	3.33% (inactive)	-7.25% (inactive)	-1.94% (inactive)	0.3% (inactive)	97.4% (inactive)	90.1% (inactive)	2.47% (inactive)	6.25% (inactive)
Cc1ccc(-n2ncc3c(=O)[nH]c(SC(C)C)nc32)cc1	93	104% (inactive)	93% (inactive)	84.9% (inactive)	80.1% (inactive)	11.3% (inactive)	68.7	80.1	-4.4% (inactive)	-6% (inactive)	-3.77% (inactive)	-5.77% (inactive)	-3.9% (inactive)	98.4% (inactive)	87.4% (inactive)	3.35% (inactive)	4.11% (inactive)
CCC(CC)C(=O)NCCc1cc2ccc(C)cc2[nH]c1=O	99	95% (inactive)	99% (inactive)	85.2% (inactive)	87.6% (inactive)	-5.36% (inactive)	92.9	87.6	-4.8% (inactive)	4.67% (inactive)	1.09% (inactive)	0.345% (inactive)	-2.76% (inactive)	102% (inactive)	97.4% (inactive)	0.02% (inactive)	4.75% (inactive)
O=C(O)c1ccc(-c2ccc(O)c(F)c2)cc1	94	167% (inactive)	94% (inactive)	92.8% (inactive)	82.9% (inactive)	-5.75% (inactive)	88.6	82.9	-0.4% (inactive)	1.5% (inactive)	-8.37% (inactive)	12.1% (inactive)	-2.66% (inactive)	99.3% (inactive)	97.4% (inactive)	-0.17% (inactive)	-2.4% (inactive)
COC(=O)C1=C(N)OC2=C(C(=O)CCC2)C1c1cccs1 (stereo not given)	110	85% (inactive)	110% (inactive)	93.7% (inactive)	101% (inactive)	17.8% (inactive)	83.2	101	-4.19% (inactive)	4.1% (inactive)	-2.24% (inactive)	-6.3% (inactive)	-2.89% (inactive)	94.9% (inactive)	92.9% (inactive)	2.75% (inactive)	4.64% (inactive)
